We go through 3 compounds from PubChem BioAssay (EPA / NIEHS).

Assay [1] can be described thus: ATG_M_32_CIS: Attagene CIS-FACTORIAL HepG2 Assay for M32 Transcription Factor (Internal Marker) (AID 2282949).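 Also: background control marker of the multiplexed CIS panel rather than a real target.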 Conditions: HepG2 Attagene cis-factorial M32 reporter, mRNA; actives raise or lower the signal. A digest of the protocol: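 HepG2 cells transiently transfected with multiplexed cis-regulated reporter units, dosed 24 h. Reporter mRNA quantified by RT-PCR, 6-FAM labelling, HpaI digestion and capillary electrophoresis; bidirectional fit vs DMSO.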

Assay [2] in a line: ATG_M_06_CIS: Attagene CIS-FACTORIAL HepG2 Assay for M06 Transcription Factor (Internal Marker) (AID 2282950). Conditions: HepG2 Attagene CIS-FACTORIAL M06 internal marker reporter; actives raise or lower the signal. A digest of the protocol:
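HepG2 cells transiently transfected with cis-regulated multiple reporter transcription units were exposed to chemical for 24 h; reporter mRNA was quantified by RT-PCR, 6-FAM primer labelling, HpaI digestion and capillary electrophoresis, fitted bidirectionally against DMSO.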

Assay [3] has as its target Hypoxia-inducible factor 1-alpha (Homo sapiens) (UniProt Q16665). The assay is described as follows: ATG_HIF1a_CIS: Attagene CIS-FACTORIAL HepG2 Assay for human Hypoxia Inducible Factor 1 (HIF1A) (AID 2282951). The following applies: HepG2 Attagene cis-factorial HIF1a reporter transcription; actives raise or lower the signal. An outline of the steps: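 In this multiplexed cell assay, HepG2 cells bearing transfected cis reporters are dosed for 24 h and reporter mRNA is read by RT-PCR plus capillary electrophoresis; signal increases and decreases are both scored against DMSO.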

In assay [4] the target is Hepatocyte nuclear factor 6 (Homo sapiens) (UniProt Q9UBC0). The assay is described as follows: ATG_HNF6_CIS: Attagene CIS-FACTORIAL HepG2 Assay for human Hepatocyte Nuclear Factor 6 (HNF6) (AID 2282952). Conditions: HepG2 Attagene cis-factorial HNF6 reporter transcription; actives raise or lower the signal. An outline of the steps: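 HepG2 cells transiently transfected with cis-element-driven multiplexed reporter units measuring endogenous transcription factor activity. After 24 h exposure, reporter mRNA quantified by RT-PCR, FAM-labelled fragments and capillary electrophoresis; bidirectional fitting versus DMSO.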

The target in assay [5] is Heat shock factor protein 1 (Homo sapiens) (UniProt Q00613). The assay is described as follows: ATG_HSE_CIS: Attagene CIS-FACTORIAL HepG2 Assay for human Heat Shock Transcription Factor 1 (HSE) (AID 2282953). The following applies: HepG2 HSE cis-reporter, Attagene RNA transcription; actives raise or lower the signal. A digest of the protocol:
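HepG2 cells transiently transfected with multiple reporter transcription units under cis-regulatory promoter control, measuring endogenous transcription factor activity. After 24 h chemical exposure, reporter mRNA quantified by RT-PCR, fluorescent labelling, HpaI digestion and capillary electrophoresis; bidirectional fit versus DMSO.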

A short description of assay [6]: ATG_MRE_CIS: Attagene CIS-FACTORIAL HepG2 Assay for human Metal Responsive Element (MRE) (AID 2282954). The following applies: HepG2 MRE cis-reporter transcription, Attagene multiplex; actives raise or lower the signal. A digest of the protocol: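 Step one: transfect HepG2 with cis-regulated reporter units. Step two: dose 24 h. Step three: isolate RNA, RT-PCR, 6-FAM label, HpaI digest, capillary electrophoresis. Fit bidirectionally to DMSO.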

A short description of assay [7]: ATG_PBREM_CIS: Attagene CIS-FACTORIAL HepG2 Assay for human Phenobarbital-responsive Enhancer Module (PBREM) (AID 2282955). Conditions: HepG2 PBREM cis-reporter, Attagene multiplexed transcription; actives raise or lower the signal. A digest of the protocol:
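After a 24 h incubation with test chemical, transfected HepG2 cells yield total RNA; reporter-specific RT-PCR products are fluorescently labelled, HpaI-digested and resolved by capillary electrophoresis against ROX size standards.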

A short description of assay [8]: ATG_PXRE_CIS: Attagene CIS-FACTORIAL HepG2 Assay for human Pregnane X Receptor Element (PXRE) (AID 2282957). The following applies: HepG2 Attagene CIS-FACTORIAL PXRE reporter, mRNA; actives raise or lower the signal. A digest of the protocol: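 HepG2 cells transiently transfected with cis-element-driven multiplexed reporter units; after 24 h chemical exposure, reporter mRNA measured by RT-PCR, 6-FAM labelling, HpaI digestion and capillary electrophoresis. Bidirectional fitting relative to DMSO.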

A short description of assay [9]: ATG_PPRE_CIS: Attagene CIS-FACTORIAL HepG2 Assay for human Peroxisome Proliferator-activated Response Element (PPRE) (AID 2282958). The following applies: HepG2 PPRE cis-element reporter, Attagene transcription factor profiling; actives raise or lower the signal. An outline of the steps:
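Multiplexed reporter transcription units under cis-regulatory promoters were transfected into HepG2 cells to capture endogenous factor activity. A 24 h incubation preceded RNA isolation and fluorescent RT-PCR fragment analysis.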

Assay [10] in a line: ATG_RORE_CIS: Attagene CIS-FACTORIAL HepG2 Assay for human RAR-related Orphan Receptor Element (RORE) (AID 2282959). The following applies: HepG2 Attagene cis-factorial RORE reporter, mRNA; actives raise or lower the signal. An outline of the steps: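 Fluorescence intensity of reporter-specific cDNA fragments, separated by capillary electrophoresis, gives the signal. Source: HepG2 liver cells transiently transfected with cis-element reporters and exposed 24 h; DMSO-normalized bidirectional fit.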

Assay [11] in a line: ATG_Sox_CIS: Attagene CIS-FACTORIAL HepG2 Assay for human SRY-box transcription factor (SOX) (AID 2282960). Conditions: HepG2 Attagene cis-factorial SOX reporter, mRNA; actives raise or lower the signal. An outline of the steps:
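After 24 h of chemical treatment, transfected HepG2 reporter cells are lysed for total RNA. Transcript levels come from RT-PCR with labelled primer extension and capillary electrophoresis, analysed bidirectionally versus DMSO.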

Assay [12] deals with Transcription factor Sp1 (Homo sapiens) (UniProt P08047). The assay is described as follows: ATG_Sp1_CIS: Attagene CIS-FACTORIAL HepG2 Assay for human Specificity Protein 1 (Sp1) (AID 2282961). The following applies: HepG2 Sp1 cis-reporter transcription, actives raise or lower the signal. A digest of the protocol:
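Sp1-driven reporter mRNA, read as capillary electrophoresis fluorescence after RT-PCR, in transiently transfected HepG2 cells dosed for 24 h; signal change in either direction relative to DMSO.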

Assay [13] is described as follows: ATG_SREBP_CIS: Attagene CIS-FACTORIAL HepG2 Assay for human Sterol Regulatory Element Binding (SREBP) (AID 2282962). The following applies: HepG2 Attagene cis-factorial SREBP reporter, mRNA; actives raise or lower the signal. An outline of the steps: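 HepG2 cells transiently transfected with multiplexed cis-element reporter units report endogenous transcription factor activity. After 24 h of chemical exposure, reporter mRNA was quantified by RT-PCR, 6-FAM labelling, HpaI digestion and capillary electrophoresis; bidirectional fits used DMSO as baseline.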

The target of assay [14] is Signal transducer and activator of transcription 3 (Homo sapiens) (UniProt P40763). The assay is described as follows: ATG_STAT3_CIS: Attagene CIS-FACTORIAL HepG2 Assay for human Signal Transducer and Activator of Transcription 3 (STAT3) (AID 2282963). The following applies: HepG2, Attagene cis-factorial STAT3 reporter transcription; actives raise or lower the signal. A digest of the protocol:
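Transcript-level reporter assay. HepG2 transient MRTU transfection, 24 h exposure, fluorescence detection after RT-PCR and CE; DMSO baseline.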

A short description of assay [15]: ATG_TA_CIS: Attagene CIS-FACTORIAL HepG2 Assay for human TA Basal Promoter (AID 2282964). Conditions: HepG2 Attagene CIS-factorial TA basal promoter reporter; actives raise or lower the signal. A digest of the protocol: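 HepG2 cells transiently transfected with multiplexed cis-promoter reporter units, dosed 24 h. Reporter mRNA measured by RT-PCR, 6-FAM labelling, HpaI digestion and capillary electrophoresis; bidirectional fit versus DMSO baseline, serving as background control.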

Assay [16] in a line: ATG_TCF_b_cat_CIS: Attagene CIS-FACTORIAL HepG2 Assay for human T-Cell-Factor with beta-catenin (TCF/b-cat) (AID 2282965). The following applies: HepG2 TCF/beta-catenin cis-reporter transcription, actives raise or lower the signal. An outline of the steps:
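Using capillary electrophoresis as the read-out, labelled reporter cDNA fragments from transiently transfected HepG2 were sized and quantified. Exposure lasted 24 hours; activity in either direction was referenced to DMSO.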

Assay [17] is described as follows: ATG_TAL_CIS: Attagene CIS-FACTORIAL HepG2 Assay for human TAL Basal Promoter (AID 2282966).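 Also: background control endpoint measuring basal TAL promoter reporter mRNA not a specific factor.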 Conditions: HepG2 Attagene cis-factorial TAL promoter reporter; actives raise or lower the signal. A digest of the protocol:
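HepG2 cells transiently transfected with multiplexed cis-promoter reporter units, dosed 24 h. Reporter mRNA quantified by RT-PCR, 6-FAM labelling, HpaI digestion and capillary electrophoresis; TAL basal promoter serves as background control, fitted bidirectionally versus DMSO.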

Assay [18] is described as follows: ATG_TGFb_CIS: Attagene CIS-FACTORIAL HepG2 Assay for human Transforming Growth Factor (TGF) (AID 2282967). The following applies: HepG2 Attagene CIS TGFb reporter, mRNA transcription; actives raise or lower the signal. An outline of the steps:
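HepG2 cells transiently transfected with cis-promoter-driven multiplexed reporter units; 24 h compound exposure. Reporter mRNA measured by RT-PCR, 6-FAM labeling, HpaI digestion and capillary electrophoresis; bidirectional fit versus DMSO baseline.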

Assay [19] can be described thus: ATG_VDRE_CIS: Attagene CIS-FACTORIAL HepG2 Assay for human Vitamin D Receptor Element (VDRE) (AID 2282968). Conditions: HepG2 VDRE cis-reporter transcription, actives raise or lower the signal. A digest of the protocol:
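RT-PCR/CE readout of reporter mRNA; HepG2, transient transfection, 24 h dosing; DMSO baseline; bidirectional analysis.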

In assay [20] the target is Paired box protein Pax-6 (Homo sapiens) (UniProt P26367). The assay is described as follows: ATG_Pax6_CIS: Attagene CIS-FACTORIAL HepG2 Assay for human Paired Box 6 (PAX6) (AID 2282956). Conditions: HepG2 CIS-FACTORIAL PAX6 reporter transcription, RNA readout; actives raise or lower the signal. A digest of the protocol: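 HepG2 cells transiently transfected with multiplexed cis-promoter reporter units (endogenous TF activity) were dosed for 24 h. Reporter mRNA was quantified by RT-PCR, 6-FAM labeling, HpaI digestion and capillary electrophoresis; bidirectional fitting versus DMSO baseline.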

SMILES strings stand for the structures. The source made the active and inactive calls. The calls were made as follows: active = hit-call score of the fitted dose curve at least 0.9, where 1 is the maximum; inactive = score below 0.9.

Chain of Hypoxia-inducible factor 1-alpha (Homo sapiens) (Q16665 whole entry, looked up): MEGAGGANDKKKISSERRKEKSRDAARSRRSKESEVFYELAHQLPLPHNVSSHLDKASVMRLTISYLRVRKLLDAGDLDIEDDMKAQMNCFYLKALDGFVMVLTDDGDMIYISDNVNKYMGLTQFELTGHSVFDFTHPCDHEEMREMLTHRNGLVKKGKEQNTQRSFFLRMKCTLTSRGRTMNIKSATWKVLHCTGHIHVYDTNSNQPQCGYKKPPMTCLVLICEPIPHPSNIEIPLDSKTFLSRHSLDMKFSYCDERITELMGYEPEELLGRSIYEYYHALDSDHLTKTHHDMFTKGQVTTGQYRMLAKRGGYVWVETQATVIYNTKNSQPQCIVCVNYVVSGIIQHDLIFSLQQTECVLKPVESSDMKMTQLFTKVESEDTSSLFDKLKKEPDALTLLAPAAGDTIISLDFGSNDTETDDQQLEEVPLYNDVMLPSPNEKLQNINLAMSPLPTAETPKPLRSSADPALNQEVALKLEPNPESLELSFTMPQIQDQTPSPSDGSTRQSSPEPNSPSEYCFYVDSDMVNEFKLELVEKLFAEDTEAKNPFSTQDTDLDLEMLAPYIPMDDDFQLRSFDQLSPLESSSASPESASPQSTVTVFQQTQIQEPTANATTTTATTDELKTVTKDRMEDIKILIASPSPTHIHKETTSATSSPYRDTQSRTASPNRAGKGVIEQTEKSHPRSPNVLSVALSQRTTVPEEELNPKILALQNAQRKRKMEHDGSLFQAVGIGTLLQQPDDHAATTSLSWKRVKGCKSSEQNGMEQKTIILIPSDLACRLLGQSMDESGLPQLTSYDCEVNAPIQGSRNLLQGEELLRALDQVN
Chain of Transcription factor Sp1 (Homo sapiens) (P08047 whole entry, looked up): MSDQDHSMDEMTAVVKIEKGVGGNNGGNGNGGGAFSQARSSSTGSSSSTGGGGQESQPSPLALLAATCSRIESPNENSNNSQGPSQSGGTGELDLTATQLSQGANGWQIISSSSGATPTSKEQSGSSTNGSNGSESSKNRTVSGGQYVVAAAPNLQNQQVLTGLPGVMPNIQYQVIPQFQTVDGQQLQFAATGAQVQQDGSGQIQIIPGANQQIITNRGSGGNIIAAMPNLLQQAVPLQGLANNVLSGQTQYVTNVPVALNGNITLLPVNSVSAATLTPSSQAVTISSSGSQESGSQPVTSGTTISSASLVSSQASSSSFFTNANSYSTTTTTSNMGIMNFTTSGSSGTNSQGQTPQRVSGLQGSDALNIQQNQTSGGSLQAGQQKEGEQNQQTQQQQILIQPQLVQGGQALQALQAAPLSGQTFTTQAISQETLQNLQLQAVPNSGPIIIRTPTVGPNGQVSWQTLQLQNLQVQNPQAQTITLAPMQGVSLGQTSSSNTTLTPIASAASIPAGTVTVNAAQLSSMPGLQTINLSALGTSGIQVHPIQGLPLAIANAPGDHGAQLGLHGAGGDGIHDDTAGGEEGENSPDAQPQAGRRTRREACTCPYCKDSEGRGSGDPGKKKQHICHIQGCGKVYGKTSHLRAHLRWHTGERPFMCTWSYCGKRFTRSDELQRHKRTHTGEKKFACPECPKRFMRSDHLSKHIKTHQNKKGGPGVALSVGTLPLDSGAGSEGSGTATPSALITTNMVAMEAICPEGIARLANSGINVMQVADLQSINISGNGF
Chain of Heat shock factor protein 1 (Homo sapiens) (Q00613 whole entry, looked up): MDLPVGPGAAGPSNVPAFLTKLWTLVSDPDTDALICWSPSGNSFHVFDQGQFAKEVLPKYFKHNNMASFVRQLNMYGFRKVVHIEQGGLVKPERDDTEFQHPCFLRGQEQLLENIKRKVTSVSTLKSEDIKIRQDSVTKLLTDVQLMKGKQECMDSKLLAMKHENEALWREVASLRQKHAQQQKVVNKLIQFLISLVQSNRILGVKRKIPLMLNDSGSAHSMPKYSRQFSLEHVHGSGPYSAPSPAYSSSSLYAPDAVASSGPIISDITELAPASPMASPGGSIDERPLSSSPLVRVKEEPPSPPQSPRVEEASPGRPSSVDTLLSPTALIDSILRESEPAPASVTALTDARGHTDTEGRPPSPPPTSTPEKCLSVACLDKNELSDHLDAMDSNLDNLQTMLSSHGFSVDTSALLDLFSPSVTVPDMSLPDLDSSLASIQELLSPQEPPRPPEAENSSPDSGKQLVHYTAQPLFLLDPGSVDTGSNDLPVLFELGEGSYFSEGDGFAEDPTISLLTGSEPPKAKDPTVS
Chain of Hepatocyte nuclear factor 6 (Homo sapiens) (Q9UBC0 whole entry, looked up, the tested form may be a part): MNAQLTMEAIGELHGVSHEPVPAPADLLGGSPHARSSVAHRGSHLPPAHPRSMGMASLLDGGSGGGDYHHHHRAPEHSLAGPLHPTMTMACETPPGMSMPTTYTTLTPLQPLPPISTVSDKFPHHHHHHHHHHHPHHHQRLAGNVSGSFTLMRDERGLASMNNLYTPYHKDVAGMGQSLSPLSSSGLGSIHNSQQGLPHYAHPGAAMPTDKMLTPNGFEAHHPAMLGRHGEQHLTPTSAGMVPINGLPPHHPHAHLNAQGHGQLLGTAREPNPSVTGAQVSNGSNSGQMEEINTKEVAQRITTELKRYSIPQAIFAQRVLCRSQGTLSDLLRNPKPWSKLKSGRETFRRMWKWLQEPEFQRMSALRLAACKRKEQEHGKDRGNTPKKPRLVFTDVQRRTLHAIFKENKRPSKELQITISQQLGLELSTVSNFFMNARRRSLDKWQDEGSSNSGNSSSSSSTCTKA
Chain of Signal transducer and activator of transcription 3 (Homo sapiens) (P40763 whole entry, looked up): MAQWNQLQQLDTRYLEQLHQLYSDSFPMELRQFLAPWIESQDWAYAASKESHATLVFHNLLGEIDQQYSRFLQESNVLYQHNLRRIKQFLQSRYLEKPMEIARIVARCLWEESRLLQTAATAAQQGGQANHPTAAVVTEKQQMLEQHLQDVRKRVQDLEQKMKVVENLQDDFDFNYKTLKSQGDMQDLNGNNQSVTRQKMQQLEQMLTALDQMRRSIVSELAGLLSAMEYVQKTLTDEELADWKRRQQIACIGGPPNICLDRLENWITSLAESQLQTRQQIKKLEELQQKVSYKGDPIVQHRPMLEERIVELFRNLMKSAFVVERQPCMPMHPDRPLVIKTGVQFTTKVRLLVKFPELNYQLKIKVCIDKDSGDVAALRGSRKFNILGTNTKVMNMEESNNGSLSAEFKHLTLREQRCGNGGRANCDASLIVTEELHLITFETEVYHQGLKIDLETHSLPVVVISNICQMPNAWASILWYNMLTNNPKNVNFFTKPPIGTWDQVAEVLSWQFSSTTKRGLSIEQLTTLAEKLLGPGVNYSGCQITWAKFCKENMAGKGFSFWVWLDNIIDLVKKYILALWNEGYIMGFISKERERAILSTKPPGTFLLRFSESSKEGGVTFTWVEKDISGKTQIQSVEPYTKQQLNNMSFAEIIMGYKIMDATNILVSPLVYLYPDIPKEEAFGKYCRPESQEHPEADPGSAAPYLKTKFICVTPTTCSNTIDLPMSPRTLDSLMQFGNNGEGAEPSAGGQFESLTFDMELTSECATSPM
Chain of Paired box protein Pax-6 (Homo sapiens) (P26367 whole entry, looked up): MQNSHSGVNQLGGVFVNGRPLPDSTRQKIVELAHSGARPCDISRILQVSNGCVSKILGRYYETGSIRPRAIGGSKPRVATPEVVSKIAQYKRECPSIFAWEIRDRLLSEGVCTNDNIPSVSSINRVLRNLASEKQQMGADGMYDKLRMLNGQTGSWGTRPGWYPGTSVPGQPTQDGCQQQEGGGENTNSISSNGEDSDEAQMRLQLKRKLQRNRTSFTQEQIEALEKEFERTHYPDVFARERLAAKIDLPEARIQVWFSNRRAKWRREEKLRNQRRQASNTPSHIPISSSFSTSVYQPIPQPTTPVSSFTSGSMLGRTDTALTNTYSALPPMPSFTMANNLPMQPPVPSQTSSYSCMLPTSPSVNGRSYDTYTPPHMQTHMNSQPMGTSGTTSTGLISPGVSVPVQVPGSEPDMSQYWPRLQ

In the case of `Cc1cc(C(C)(C)c2ccc(O)c(C)c2)ccc1O`, the outcome in assay [1], in assay [2], in [9], in assay [10], in [12] and in assay [15] was inactive. The outcome in [17] and in assay [18] was inactive. Further, the AC50 was 30.3 µM (active) in [3]; 93.9 µM (active) in assay [4]; 39.5 µM (active) in assay [5]; 50.6 µM (active) in [6]; 18.1 µM (active) in assay [7]; 1.7 µM (active) in [8]. In addition, the AC50 in assay [11] was 50 µM (active); in [13] it was 30.3 µM (active); in assay [14], 93.9 µM (active); in assay [16] it was 41.3 µM (active); in assay [19], 13.7 µM (active).

On to `COP(=S)(OC)Oc1cc(Cl)c(I)cc1Cl`, for which the result in [1], in [2], in assay [7], in assay [9], in assay [14] and in [15] was inactive. Also, the call in assay [17] and in assay [18] was inactive. Also, the half-maximal activity concentration (AC50) in assay [3] is 33.4 µM (active); in [4], 27.2 µM (active); in [5], 62.1 µM (active); in assay [6], 37.5 µM (active); in assay [8] it was 8.06 µM (active); in [10], 15 µM (active). Besides, the AC50 was 33.4 µM (active) in assay [11]; 33.4 µM (active) in assay [12]; 37.3 µM (active) in assay [13]; 48.6 µM (active) in [16]; 24.7 µM (active) in assay [19].

Turning to `O=NN1CCOCC1`, the compound was classed as inactive in [1], in assay [2], in assay [3], in assay [4], in assay [5] and in assay [6]. Moreover, the call in [20], in assay [9], in [10], in assay [11], in [12] and in assay [13] was inactive. Further, the result in assay [14], in assay [15], in assay [16], in [17], in assay [18] and in assay [19] was inactive. Further, the AC50 in assay [8] was 69.6 µM (active).

One may read the AC50 as the midpoint of the concentration-response curve, whichever way the signal moves.
